A number with no mark means an inactive call.
Test system: Sporothrix brasiliensis CBS 133006
Assay: growth inhibition relative to untreated control; higher = more growth inhibition (more antifungal activity), active = 80 or more; extreme values may be limits of the assay
Settings: 1 µM; 48 h
In short: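 Yeast-form cells of the reference isolates (grown 7 days in brain heart infusion broth with 2% glucose at 36°C) were exposed at 1 x 10^5 CFU/ml to library compounds at a final 1 μM for 48 h at 35°C in 5% CO2. Growth was checked by visual inspection under an inverted light microscope and quantified by spectrophotometric readings. The value is percent growth inhibition relative to untreated control. Runs were in quadruplicate.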

| Compound | growth inhibition |
| --- | --- |
| Oc1c(I)cc(I)c2cccnc12 | 99.5% (active) |
| O=C1COCc2ccc(Br)cc2N1Cc1ccc(C(F)(F)F)cc1 | 0% |
| COCC(C)NC(=O)CSc1ncnc2sc(-c3ccccc3)cc12 (stereo not drawn) | 17.8% |
| O=C(NC1CCN(c2ccnc3ccccc23)C1)c1cccc(C(F)(F)F)c1 (stereo not drawn) | 0% |
| Nc1ccc(C(=O)Nc2ccc(-c3nc4ccccc4o3)cc2)cc1 | 5.5% |
| Cc1cc(Cl)ccc1NC(=O)CCc1ccc(S(=O)(=O)NCC(C)C)cc1 | 9.75% |
| Nc1ncnc2c1c(-c1cnc3ccccc3c1)nn2CC1CCNCC1 | 13.2% |
| CC(c1cc(Cl)cc(Cl)c1)N(C)c1ncc2c(N)nc(N)nc2n1 (stereo not drawn) | 11.2% |
| Cc1ccc(S(=O)(=O)n2cc(-c3ccnc(N)c3)c3cc(Br)cnc32)cc1 | 0% |
| CC1=NN(c2nc3ccccc3s2)C(=O)C1Cc1cccc2ccccc12 (stereo not drawn) | 17.2% |
| O=C(C1CCCCC1)N1CC(=O)N2CCc3ccccc3C2C1 (stereo not drawn) | 2.25% |
| CN1CCCC1CCO[C@](C)(c1ccccc1)c1ccc(Cl)cc1 (stereo partly drawn) | 11.8% |
| Nc1ncc(-c2ccc(C(F)(F)F)nc2)cc1-c1ccc(C(F)(F)F)nc1 | 18.2% |
| COc1ccc(S(=O)(=O)Nc2ccc(CN3CCN(C(=O)c4cccc(C#N)c4)CC3)cc2)cc1 | 4.25% |
| C[C@H](C(N)=O)N1CCCC[C@@H]1c1ccc(OCc2cccc(F)c2)cc1 | 0% |
| CC(C)NCC(=O)Nc1cccc(C(=O)Nc2cccc(C(F)(F)F)c2)c1 | 11.5% |
| NCC(=O)N1CCn2c(nc(-c3ccccc3)c2Nc2ccc3c(c2)OCO3)C1 | 0% |
| CCc1c(C)nc(-n2nc(C)cc2NC(=O)c2ccccc2SC)[nH]c1=O | 93.5% (active) |
| COc1cc(-c2cc(-c3ccc(S(C)(=O)=O)cc3)cnc2N)ccc1O | 17.8% |

| Compound | growth inhibition |
| --- | --- |
| Cc1ccc(S(=O)(=O)Nc2ccc(CN3CCN(C(=O)c4cccc(C#N)c4)CC3)cc2)cc1 | 2% |
| CC(C)(C)n1nc(Cc2ccc(F)c(Cl)c2)c2c(N)ncnc21 | 14.2% |
| CCn1cnc2c(Nc3cc(F)cc(F)c3)nc(C#N)nc21 | 13% |
| O=C1N(Cc2cc3ccccc3s2)CC2CN(Cc3ccccc3)CCN12 (stereo not drawn) | 22% |
| CCC(=O)Nc1ccccc1C(=O)Nc1ccccn1 | 0% |
| O=C(NC1CCCCC1)N1CCN(Cc2ccc3c(c2)OCO3)CC1 | 9.25% |
| CC(C)(C)C(=O)N(CCCCCCN1C[C@H](O)[C@@H](O)[C@H](O)[C@H]1CO)C1CCCCCC1 | 6.25% |
| O[C@@H](c1cc(C(F)(F)F)nc2c(C(F)(F)F)cccc12)[C@H]1CCCCN1 | 6% |
| COc1ccc(-c2cc(NC(=O)c3ccc(F)cc3Cl)ccc2OC)cc1 | 0% |
| CNC(=O)c1cc(S(=O)(=O)N2CCN(c3ccccn3)CC2)cs1 | 0% |
| O=C(Nc1ccc2c(c1)B(O)OC2)c1ccccc1C(F)(F)F | 13.5% |
| CC(C)(C)OC(=O)N1CCN(c2cc(-c3ccc(Oc4ccccc4)cc3)n[nH]2)CC1 | 10.5% |
| CCCn1c(CNc2ccccc2O)nc2ccccc21 | 11.2% |
| O=C1[C@@H](Oc2ccccc2)[C@@H](c2ccc(Cl)cc2)N1CCn1cnc2c(NCc3ccccc3)ncnc21 | 14% |
| CCOc1ccc(-c2nc(CNCCc3ccc(F)cc3)cs2)cc1 | 3.75% |
| CCOC(=O)c1noc(N)c1-c1ccccc1 | 16.5% |
| CCCCN(CCCC)c1c(C#N)cc(S(=O)(=O)Nc2ccccc2)cc1C#N | 9.25% |
| O=C(c1cc2ccccc2o1)N1CCN(Cc2ccc3c(c2)OCO3)CC1 | 12.8% |
| c1ccc(-c2[nH]c3ccccc3c2C(c2ccccn2)N2CCCC2)cc1 (stereo not drawn) | 4.25% |
